Data published in PubChem BioAssay AID1159580 (chemical genetic matrix, 2015).
“And” between values parts separate entries of the source, which are not always exact repeats. Equal values may be shown once. In all, about 5,500 compounds went through this assay and about 2,000 (36%) were called active. Another 18% or so got no clear call; they are omitted. No stated cut-off is given here; in the data, active means normalized growth mostly below about 0.91 (no sharp cut-off); inconclusive means no clear call, values can overlap the other calls; inactive means mostly above about 0.92. This is one part of the list.

Test: chemical genetic growth profiling, strain panel (AID 1159580);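 further: tested at 20 µM; growth read once vehicle control cultures reached saturation at 30 °C; 1 = growth at the plate median or of vehicle wells; lower values mean less growth of the strain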
Details: S. cerevisiae deletion strains, growth OD

Measured: normalized growth

Oc1ccc2c3c1OC1[C@@H](O)CC[C@@]4(O)[C@@H](C2)N(CC2CCC2)CC[C@]314 (stereo partly specified)
inactive: locus YAL013W, strain DEP1, active compounds read low 1.01 | locus YAL021C, strain ccr4, active compounds read low 0.987 | locus YAL026C, strain drs2, active compounds read low 1.02 | locus YAL030W, strain snc1, active compounds read low 0.981 | locus YBL061C, strain skt5, active compounds read low 0.997 | locus YBR009C, strain hhf1, active compounds read low 1.01 | locus YBR021W, strain FUR4, active compounds read low 1.02 | locus YBR023C, strain chs3, active compounds read low 0.993 | locus YBR171W, strain sec66, active compounds read low 0.974 | locus YBR229C, strain ROT2, active compounds read low 1.02 | locus YBR231C, strain swc5, active compounds read low 0.997 | locus YBR279W, strain paf1, active compounds read low 0.999 | locus YCL011C, strain gbp2, active compounds read low 1.01 | locus YCL016C, strain dcc1, active compounds read low 1.02 | locus YCL029C, strain bik1, active compounds read low 1.03 | locus YCL061C, strain MRC1, active compounds read low 1 | locus YCL069W, strain vba3, active compounds read low 0.993 | locus YCR088W, strain abp1, active compounds read low 1.01 | locus YDL005C, strain med2, active compounds read low 0.989 | locus YDL035C, strain GPR1, active compounds read low 1.02 | locus YDL040C, strain nat1, active compounds read low 1 | locus YDL074C, strain BRE1, active compounds read low 1.04 | locus YDL101C, strain DUN1, active compounds read low 1.02 | locus YDL134C, strain PPH21, active compounds read low 1.02 | locus YDL185W, strain tfp1, active compounds read low 1.02 | locus YDL192W, strain arf1, active compounds read low 1.02 | locus YDR001C, strain nth1, active compounds read low 1.02 | locus YDR069C, strain doa4, active compounds read low 1 | locus YDR101C, strain arx1, active compounds read low 1.01 | locus YDR137W, strain rgp1, active compounds read low 1.01 | locus YDR150W, strain NUM1, active compounds read low 1.02 | locus YDR159W, strain sac3, active compounds read low 0.987 | locus YDR162C, strain NBP2, active compounds read low 1.02 | locus YDR195W, strain ref2 0.974 | locus YDR297W, strain sur2, active compounds read low 1.01 | locus YDR318W, strain mcm21, active compounds read low 1.02 | locus YDR334W, strain swr1, active compounds read low 0.994 | locus YDR335W, strain msn5, active compounds read low 1 | locus YDR388W, active compounds read low 1.01 | locus YDR392W, strain spt3, active compounds read low 1.01 | locus YDR502C, strain sam2, active compounds read low 1.02 | locus YEL003W, strain gim4, active compounds read low 1 | locus YEL037C, strain rad23, active compounds read low 0.988 | locus YEL061C, strain CIN8 (second series), active compounds read low 0.99 | locus YEL061C, strain CIN8, active compounds read low 1.01 | locus YER015W, strain faa2, active compounds read low 0.996 | locus YER016W, strain bim1, active compounds read low 1.01 | locus YER110C, active compounds read low 1.02 | locus YER111C, strain swi4, active compounds read low 0.997 | locus YER155C, strain BEM2 (second series), active compounds read low 0.963 | locus YER155C, strain BEM2, active compounds read low 1.01 | locus YER167W, strain BCK2, active compounds read low 1.02 | locus YFR010W, strain ubp6, active compounds read low 0.978 | locus YGL078C, strain dbp3, active compounds read low 1.01 | locus YGL086W, strain mad1, active compounds read low 1.01 | locus YGL167C, strain pmr1, active compounds read low 0.99 | locus YGL173C, strain kem1, active compounds read low 0.98 | locus YGL227W, strain vid30, active compounds read low 0.986 | locus YGL240W, strain doc1, active compounds read low 1.01 | locus YGL248W, strain PDE1, active compounds read low 1.02 | locus YGL253W, strain hxk2, active compounds read low 1.01 | locus YGR078C, strain PAC10, active compounds read low 1.03 | locus YGR135W, strain pre9, active compounds read low 1.01 | locus YGR229C, strain SMI1, active compounds read low 1.03 | locus YGR252W, strain gcn5, active compounds read low 0.984 | locus YHR013C, strain ard1, active compounds read low 0.973 | locus YHR027C, strain rpn1, active compounds read low 0.996 | locus YHR030C, strain SLT2, active compounds read low 1.02 and 0.983 | locus YHR079C, strain IRE1 (second series), active compounds read low 1.02 | locus YHR079C, strain IRE1, active compounds read low 0.966 | locus YHR094C, strain hxt1, active compounds read low 1.01 | locus YHR129C, strain ARP1, active compounds read low 1 | locus YHR142W, strain chs7, active compounds read low 1.01 | locus YHR200W, strain rpn10, active compounds read low 1.01 | locus YIL066C, strain RNR3, active compounds read low 1.02 | locus YIL073C, strain SPO22, active compounds read low 1.07 | locus YIL125W, strain kgd1, active compounds read low 1.01 | locus YIR030C, strain dcg1, active compounds read low 1.01 | locus YJL092W, strain hpr5, active compounds read low 0.99 | locus YJL095W, strain BCK1 (second series), active compounds read low 0.985 | locus YJL095W, strain BCK1, active compounds read low 1.03 and 0.981 | locus YJL115W, strain asf1, active compounds read low 0.974 | locus YJL129C, strain trk1, active compounds read low 0.974 | locus YJL134W, strain LCB3, active compounds read low 1.01 | locus YJL154C, strain vps35, active compounds read low 0.999 | locus YJL164C, strain tpk1, active compounds read low 1.01 | locus YJL166W, strain qcr8, active compounds read low 0.986 | locus YJL168C, strain set2, active compounds read low 1.01 | locus YJL187C, strain SWE1 (second series), active compounds read low 1.03 | locus YJR043C, strain POL32, active compounds read low 1.04 | locus YJR066W, strain TOR1, active compounds read low 0.905
